{
  "source": "PubChem BioAssay AID1212",
  "about": "(NMMLSC, 2008)",
  "note": "Unmarked numbers belong to inactive results. The source made the active and inactive calls.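 The calls were made as follows: active = blocks over 60% of fluorescent estradiol binding at 10 µM; inactive = the rest.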",
  "data": [
    {"target": "G-protein coupled estrogen receptor 1 (Homo sapiens) (UniProt Q99527)", "assay": "displacement of E2-Alexa633 from GPER – cell-based, Cos7 GPR30-GFP, flow cytometry, 10 µM, primary screen (AID 1212)", "conditions": "fluorescent estrogen competition, at 10 µM; active compounds read high", "values": [
      {"molecule": "O=C(O)c1ccc([N+](=O)[O-])c2c1NC(c1ccccc1)C1CC=CC21", "note": "(stereo not given)", "inhibition": "100% (active)"},
      {"molecule": "CCOC(=O)c1ccc2c(c1)C1C=CCC1C(c1cccc([N+](=O)[O-])c1)N2", "note": "(stereo not given)", "inhibition": "48%"},
      {"molecule": "COc1cc([N+](=O)[O-])cc2c1NC(c1ccccc1Cl)C1CC=CC21", "note": "(stereo not given)", "outcome": "inactive"},
      {"molecule": "CC(=O)Oc1ccc2c(c1)CCC1C2C(O)CC2(C)C(=O)CCC12", "note": "(stereo not given)", "outcome": "inactive"},
      {"molecule": "O=C1CC(c2ccc3c(c2)OCO3)c2ccc3ccccc3c2N1", "note": "(stereo not given)", "outcome": "inactive"},
      {"molecule": "CC(C)CN(Cc1c(O)ccc2c3c(c(=O)oc12)CCC3)CC(C)C", "inhibition": "3%"},
      {"molecule": "CCc1cc2c3c(c(=O)oc2cc1OCC(=O)OC)CCCC3", "outcome": "inactive"},
      {"molecule": "CC(=O)c1ccc2c(c1)C1C=CCC1C(c1cccc([N+](=O)[O-])c1)N2", "note": "(stereo not given)", "inhibition": "64% (active)"},
      {"molecule": "CCOc1cc2c(c([N+](=O)[O-])c1)NC(c1ccc(Cl)cc1)C1CC=CC21", "note": "(stereo not given)", "outcome": "inactive"},
      {"molecule": "CCOc1cc2c(cc1OCC)C(C1CCCCC1)NCC2", "note": "(stereo not given)", "outcome": "inactive"}
    ]}
  ]
}
